# Test results as given in PubChem BioAssay (EPA / NIEHS).
# Records with an inconclusive call do not appear. Calls of active or inactive are those of the source. The calls were made as follows, unless noted: active = hit-call score of the fitted dose curve at least 0.9, where 1 is the maximum; inconclusive = response in the unintended direction; inactive = score below 0.9.
# Legend:
# [1] = read-out: Cytochrome P450 (CYP24A1_1), CYP24A1 (gene 1591); assay: LTEA_HepaRG_CYP24A1_1: Life Technologies and Expression Analysis (LTEA) Assay for Cytochrome P450 (CYP24A1_1) using HepaRG (AID 2283671; active = hit-call score of the fitted dose curve at least 0.9, where 1 is the maximum; inactive = score below 0.9); settings: mRNA level, 48 h; actives raise or lower the signal
# Summary of the method: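 Cultures of human HepaRG were treated in duplicate for 48 h (0.5% DMSO vehicle, highest dose 100 uM). CYP24A1 mRNA by qRT-PCR, normalized to ACTB, GAPDH, POLR2A.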
# [2] = read-out: xenobiotic metabolism (CYP1A1), CYP1A1 (gene 1543); assay: CLD_CYP1A1_24hr: CellzDirect (CLD) Gene Expression Assay for xenobiotic metabolism (CYP1A1) at 24 hours (AID 2283673);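 also: CYP1A1 mRNA level by quantitative nuclease protection with chemiluminescence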
# Summary of the method: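 Transcript levels were read at 24 h by qNPA chemiluminescence in human liver primary cells. Cells got daily fresh dosing at multiple concentrations (vehicle 0.2% DMSO). Induction fitted upward against DMSO; phase-contrast cytotoxicity annotated.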
# [3] = CCTE_Padilla_ZF_144hpf_TERATOSCORE: (Legacy) CCTE's 144 Hour Post-fertilization zebrafish Assay Teratoscore, Padilla Lab (AID 2283679; active = hit-call score of the fitted dose curve at least 0.9, where 1 is the maximum; inactive = score below 0.9;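 as to AC50: zebrafish embryos with chorions exposed by immersion from 6-8 hpf to 5 dpf with daily renewal; teratogenicity score from eye scoring of death hatching and malformations at 144 hpf; higher score means more developmental defects relative to DMSO baseline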)
# Summary of the method: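 Larvae scored by eye at 144 hpf for death, hatching and malformations after a day in clean Hanks'. Before that, daily-renewed exposure at 80 uM (0.4% DMSO, 26C) from roughly 6-8 hpf through 5 dpf, 4 embryos per chemical.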
# [4] = read-out: Cytochrome P450 2B6 (Homo sapiens) (UniProt P20813); assay: CLD_CYP2B6_24hr: CellzDirect (CLD) Gene Expression Assay for xenobiotic metabolism (CYP2B6) at 24 hours (AID 2283686)
# Summary of the method: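 qNPA chemiluminescent measurement of mRNA at 24 hours in human primary hepatocyte cultures from two donor preparations, with daily fresh dosing and 0.2% DMSO vehicle as baseline. Morphology-based cytotoxicity flagged yes/no.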
# [5] = read-out: glucuronosyltransferase (UGT1A1), UGT1A1 (gene 54658); assay: CLD_UGT1A1_24hr: CellzDirect (CLD) Gene Expression Assay for glucuronosyltransferase (UGT1A1) at 24 hours (AID 2283696)
# Summary of the method: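 UGT1A1 transcript induction was measured by quantitative nuclease protection assay (chemiluminescence) in human hepatocyte cultures 24 h after daily fresh dosing, with 0.2% DMSO as vehicle and baseline.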
# [6] = read-out: Cytochrome P450 2B6 (Homo sapiens) (UniProt P20813); assay: CLD_CYP2B6_48hr: CellzDirect (CLD) Gene Expression Assay for xenobiotic metabolism (CYP2B6) at 48 hours (AID 2283699);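 also: actives raise transcript level above DMSO so potency reflects induction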
# Summary of the method: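 CYP2B6 transcript induction, read by quantitative nuclease protection (S1 digestion, chemiluminescent detection) 48 h after dosing, is fitted upward against 0.2% DMSO. Cultured human liver primary cells, two donor preparations, received fresh chemical daily over multiple concentrations.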
# [7] = CLD_ACTIN_6hr: CellzDirect (CLD) Gene Expression Assay for Baseline Control (Actin) at 6 hours (AID 2283676);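 also: active means increased actin mRNA relative to DMSO vehicle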
# Summary of the method: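 Baseline actin transcript level measured by qNPA (S1 nuclease protection, chemiluminescence) in human hepatocyte cultures 6 h after chemical exposure; 0.2% DMSO vehicle as reference, cytotoxicity noted from morphology.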
# [8] = read-out: alkyl and aryl transferase (GSTA2), GSTA2 (gene 2939); assay: CLD_GSTA2_24hr: CellzDirect (CLD) Gene Expression Assay for alkyl and aryl transferase (GSTA2) at 24 hours (AID 2283693)
# Summary of the method: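 GSTA2 transcript levels were quantified by quantitative nuclease protection assay in primary human hepatocytes 24 h after daily dosing with fresh solutions at multiple concentrations; 0.2% DMSO vehicle as baseline, cytotoxicity flagged morphologically.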
# [9] = read-out: ABC Transporter (ABCB1), ABCB1 (gene 5243); assay: CLD_ABCB1_48hr: CellzDirect (CLD) Gene Expression Assay for ABC Transporter (ABCB1) at 48 hours (AID 2283695);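 as to AC50: potency for induction meaning increase of mRNA over DMSO vehicle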
# Summary of the method: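 ABCB1 mRNA was measured by quantitative nuclease protection assay (chemiluminescence) 48 h after dosing. Human hepatocyte cultures from two separate donors received fresh dosing solutions daily for two days, with 0.2% DMSO as vehicle. Positive-direction fit against DMSO.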
# [10] = read-out: Cytochrome P450 2C19 (Homo sapiens) (UniProt P33261); assay: CLD_CYP2C19_24hr: CellzDirect (CLD) Gene Expression Assay for xenobiotic metabolism (CYP2C19) at 24 hours (AID 2283687);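 also: activity means mRNA induction above DMSO vehicle baseline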
# Summary of the method: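 CYP2C19 mRNA was quantified by qNPA chemiluminescence after 24 h of daily dosing of cultured human primary hepatocytes from two donors; vehicle was 0.2% DMSO, and increases over DMSO baseline were fitted.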
# [11] = read-out: HMG-CoA synthase (HMGCS2), HMGCS2 (gene 3158); assay: CLD_HMGCS2_24hr: CellzDirect (CLD) Gene Expression Assay for HMG-CoA synthase (HMGCS2) at 24 hours (AID 2283691)
# Summary of the method: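 qNPA with S1 nuclease digestion and chemiluminescent detection gave HMGCS2 transcript levels, fitted upward against 0.2% DMSO vehicle. Cultured human hepatocytes (two donors) received fresh compound daily and were harvested at 24 h; phase-contrast morphology flagged cytotoxicity.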
# [12] = read-out: Glyceraldehyde-3-phosphate dehydrogenase (Homo sapiens) (UniProt P04406); assay: CLD_GAPDH_24hr: CellzDirect (CLD) Gene Expression Assay for Baseline Control (Glyceraldehyde 3-phosphate dehydrogenase) at 24 hours (AID 2283692)
# Summary of the method: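 GAPDH baseline-control readout: qNPA chemiluminescent mRNA signal in human primary hepatocytes harvested 24 h after daily dosing, normalised to 0.2% DMSO with positive fitting direction; cytotoxicity annotated by phase-contrast morphology.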
# [13] = read-out: Cytochrome P450 2C19 (Homo sapiens) (UniProt P33261); assay: CLD_CYP2C19_48hr: CellzDirect (CLD) Gene Expression Assay for xenobiotic metabolism (CYP2C19) at 48 hours (AID 2283700);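 also: fitted upward so actives raise CYP2C19 mRNA above the 0.2% DMSO vehicle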
# Summary of the method: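 CYP2C19 mRNA induction read by chemiluminescent quantitative nuclease protection assay after 48 h, with fresh compound added daily for two days to cultured human liver hepatocytes. Activity fitted upward against 0.2% DMSO vehicle.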
# [14] = read-out: Cytochrome P450 3A4 (Homo sapiens) (UniProt P08684); assay: CLD_CYP3A4_24hr: CellzDirect (CLD) Gene Expression Assay for xenobiotic metabolism (CYP3A4) at 24 hours (AID 2283689)
# Summary of the method: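 CYP3A4 mRNA induction read by quantitative nuclease protection (chemiluminescence) 24 hr after dosing. Cultured human hepatocytes (two donor preparations) treated daily, vehicle 0.2% DMSO; phase-contrast morphology annotates cytotoxicity.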
# [15] = read-out: Cytochrome P450 2C9 (Homo sapiens) (UniProt P11712); assay: CLD_CYP2C9_24hr: CellzDirect (CLD) Gene Expression Assay for xenobiotic metabolism (CYP2C9) at 24 hours (AID 2283688)
# Summary of the method: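 Induction of CYP2C9 mRNA was quantified by quantitative nuclease protection assay (chemiluminescence), gain of signal versus 0.2% DMSO vehicle, 24 h after dosing. Human primary hepatocytes (two donors) received fresh chemical daily at multiple concentrations; morphology-based cytotoxicity flagged yes/no.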
# [16] = read-out: organic anion transporter (SLCO1B1), SLCO1B1 (gene 10599); assay: CLD_SLCO1B1_24hr: CellzDirect (CLD) Gene Expression Assay for organic anion transporter (SLCO1B1) at 24 hours (AID 2283690)
# Summary of the method: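 SLCO1B1 mRNA induction read at 24 h by quantitative nuclease protection assay (chemiluminescence), analyzed against DMSO baseline. Human hepatocyte cultures from separate donors received fresh dosing solutions daily; vehicle 0.2% DMSO; cytotoxicity flagged by phase-contrast morphology.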
# [17] = read-out: ABC Transporter (ABCB11), ABCB11 (gene 8647); assay: CLD_ABCB11_48hr: CellzDirect (CLD) Gene Expression Assay for ABC Transporter (ABCB11) at 48 hours (AID 2283697)
# Summary of the method: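 Induction of ABCB11 mRNA relative to 0.2% DMSO, measured at 48 h by qNPA chemiluminescence. Cultured human hepatocytes (two donors) received fresh dosing solutions at several concentrations on two consecutive days.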
# [18] = read-out: xenobiotic metabolism (CYP2C9), CYP2C9 (gene 1559); assay: CLD_CYP2C9_48hr: CellzDirect (CLD) Gene Expression Assay for xenobiotic metabolism (CYP1A2) at 48 hours (AID 2283701; active = hit-call score of the fitted dose curve at least 0.9, where 1 is the maximum; inactive = score below 0.9)
# Summary of the method: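 mRNA level measured by quantitative nuclease protection (S1 digestion, chemiluminescent detection) in lysates of human primary hepatocytes exposed 48 h with daily re-dosing. Induction fitted positively versus 0.2% DMSO; morphology-based cytotoxicity flagged yes/no.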
# Chain of Cytochrome P450 2C19 (Homo sapiens) (P33261 whole entry, looked up): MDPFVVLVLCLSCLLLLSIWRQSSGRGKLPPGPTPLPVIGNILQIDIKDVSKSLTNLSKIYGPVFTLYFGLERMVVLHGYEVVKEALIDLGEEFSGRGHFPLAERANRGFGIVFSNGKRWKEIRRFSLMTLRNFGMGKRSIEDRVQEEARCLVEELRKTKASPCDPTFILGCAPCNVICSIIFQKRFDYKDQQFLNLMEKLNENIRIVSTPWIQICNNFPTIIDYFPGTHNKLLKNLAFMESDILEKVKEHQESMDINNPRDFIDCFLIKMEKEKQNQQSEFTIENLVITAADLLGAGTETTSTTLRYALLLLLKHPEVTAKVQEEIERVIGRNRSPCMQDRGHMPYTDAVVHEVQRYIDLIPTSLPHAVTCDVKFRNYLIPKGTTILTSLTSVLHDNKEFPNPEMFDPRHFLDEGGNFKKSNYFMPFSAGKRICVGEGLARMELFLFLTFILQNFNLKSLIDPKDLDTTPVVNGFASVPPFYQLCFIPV
# Chain of Glyceraldehyde-3-phosphate dehydrogenase (Homo sapiens) (P04406 whole entry, looked up): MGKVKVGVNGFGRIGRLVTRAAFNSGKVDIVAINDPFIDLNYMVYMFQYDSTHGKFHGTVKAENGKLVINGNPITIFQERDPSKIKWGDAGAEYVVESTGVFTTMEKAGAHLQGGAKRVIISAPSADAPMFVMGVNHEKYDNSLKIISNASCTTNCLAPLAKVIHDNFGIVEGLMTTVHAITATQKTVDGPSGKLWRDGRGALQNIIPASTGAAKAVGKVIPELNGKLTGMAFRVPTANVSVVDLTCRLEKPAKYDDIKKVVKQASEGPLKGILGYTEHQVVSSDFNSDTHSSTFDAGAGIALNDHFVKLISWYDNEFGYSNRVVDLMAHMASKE
# Chain of Cytochrome P450 3A4 (Homo sapiens) (P08684 whole entry, looked up): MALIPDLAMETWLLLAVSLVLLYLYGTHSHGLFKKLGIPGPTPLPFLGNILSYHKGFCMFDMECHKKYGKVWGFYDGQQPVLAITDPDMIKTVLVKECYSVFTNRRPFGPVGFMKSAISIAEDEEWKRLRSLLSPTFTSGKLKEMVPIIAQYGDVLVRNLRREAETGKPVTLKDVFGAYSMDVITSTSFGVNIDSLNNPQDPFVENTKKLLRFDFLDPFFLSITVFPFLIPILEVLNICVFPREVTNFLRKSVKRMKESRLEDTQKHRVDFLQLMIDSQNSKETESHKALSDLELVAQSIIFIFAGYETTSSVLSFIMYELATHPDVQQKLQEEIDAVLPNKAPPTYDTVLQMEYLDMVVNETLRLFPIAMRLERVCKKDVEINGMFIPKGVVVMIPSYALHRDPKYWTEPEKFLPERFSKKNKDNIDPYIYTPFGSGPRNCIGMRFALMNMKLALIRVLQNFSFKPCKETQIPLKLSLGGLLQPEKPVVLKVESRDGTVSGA
structure (smiles),measurement,setting,value
CN(C)C(=O)Nc1ccc(Cl)c(Cl)c1,outcome,[1],inactive
same,AC50,[2],4.24 µM (active)
same,outcome,[3],inactive
same,AC50,[4],2.49 µM (active)
same,outcome,[5],inactive
same,AC50,[6],3.85 µM (active)
C=CCOC(Cn1ccnc1)c1ccc(Cl)cc1Cl (stereo not drawn),AC50,[2],1.07 µM (active)
same,outcome,[7],inactive
same,AC50,[3],2.91 µM (active)
same,AC50,[4],0.135 µM (active)
same,outcome,[8],inactive
same,AC50,[9],36.9 µM (active)
same,outcome,[5],inactive
same,AC50,[6],0.163 µM (active)
Oc1ccc(C(c2ccc(O)cc2)C(Cl)(Cl)Cl)cc1,outcome,[2],inactive
same,outcome,[7],inactive
same,AC50,[3],17.1 µM (active)
same,outcome,[4],inactive
same,outcome,[10],inactive
same,outcome,[11],inactive
same,outcome,[12],inactive
same,outcome,[8],inactive
same,outcome,[5],inactive
same,outcome,[13],inactive
CCCN(CCC)c1c([N+](=O)[O-])cc(C(F)(F)F)c(N)c1[N+](=O)[O-],AC50,[2],3.83 µM (active)
same,outcome,[7],inactive
same,outcome,[3],inactive
same,AC50,[4],4.48 µM (active)
same,AC50,[14],8.44 µM (active)
same,outcome,[8],inactive
same,outcome,[9],inactive
same,AC50,[5],8.82 µM (active)
same,AC50,[6],3.56 µM (active)
CCCCOC(=O)C(C)Oc1ccc(Oc2ccc(C(F)(F)F)cn2)cc1 (stereo not drawn),AC50,[3],16.1 µM (active)
same,outcome,[4],inactive
same,outcome,[10],inactive
same,outcome,[15],inactive
same,outcome,[14],inactive
same,outcome,[11],inactive
same,outcome,[8],inactive
same,outcome,[9],inactive
same,AC50,[5],20 µM (active)
same,outcome,[6],inactive
same,outcome,[13],inactive
CC(=O)[C@H]1CC[C@H]2[C@@H]3CCC4=CC(=O)CC[C@]4(C)[C@H]3CC[C@]12C,AC50,[3],8.03 µM (active)
CCCCC(CC)COC(=O)c1ccccc1C(=O)O (stereo not drawn),AC50,[3],0.608 µM (active)
same,AC50,[4],5.12 µM (active)
same,outcome,[15],inactive
same,outcome,[16],inactive
same,outcome,[11],inactive
same,outcome,[12],inactive
same,outcome,[9],inactive
same,outcome,[5],inactive
same,outcome,[17],inactive
same,AC50,[6],20 µM (active)
same,outcome,[13],inactive
C[C@]12C[C@H](O)[C@H]3[C@@H](CCC4=CC(=O)CC[C@@]43C)[C@@H]1CC[C@@H]2C(=O)CO,outcome,[3],inactive
CCCOC(=O)NCCCN(C)C,outcome,[7],inactive
same,outcome,[3],inactive
same,outcome,[4],inactive
same,outcome,[14],inactive
same,outcome,[16],inactive
same,outcome,[11],inactive
same,outcome,[12],inactive
same,outcome,[8],inactive
same,outcome,[9],inactive
same,outcome,[5],inactive
same,outcome,[13],inactive
CC(=O)S[C@@H]1CC2=CC(=O)CC[C@]2(C)[C@H]2CC[C@@]3(C)[C@@H](CC[C@@]34CCC(=O)O4)[C@H]12,AC50,[3],38.3 µM (active)
CC(C)CCCCCCc1ccc(O)cc1,AC50,[3],8.06 µM (active)
CCN(Cc1c(F)cccc1Cl)c1c([N+](=O)[O-])cc(C(F)(F)F)cc1[N+](=O)[O-],AC50,[2],0.786 µM (active)
same,AC50,[3],0.00783 µM (active)
same,AC50,[4],0.365 µM (active)
same,AC50,[14],1.45 µM (active)
same,AC50,[6],0.273 µM (active)
CCCOC(=O)c1ccc(C(=O)OCCC)nc1,outcome,[7],inactive
same,AC50,[3],1.7 µM (active)
same,outcome,[10],inactive
same,outcome,[15],inactive
same,outcome,[11],inactive
same,outcome,[12],inactive
same,outcome,[8],inactive
same,outcome,[9],inactive
same,outcome,[17],inactive
same,outcome,[6],inactive
same,outcome,[13],inactive
C#C[C@]1(O)CC[C@H]2[C@@H]3CCC4=CC(=O)CC[C@@H]4[C@H]3CC[C@@]21CC,outcome,[3],inactive
c1ccc(Nc2ccccc2)cc1,outcome,[2],inactive
same,AC50,[3],64 µM (active)
same,AC50,[4],6.82 µM (active)
same,outcome,[10],inactive
same,outcome,[15],inactive
same,outcome,[14],inactive
same,outcome,[16],inactive
same,outcome,[11],inactive
same,outcome,[8],inactive
same,outcome,[5],inactive
same,outcome,[17],inactive
same,AC50,[6],4.79 µM (active)
same,outcome,[13],inactive
C[C@]12CC[C@@H]3c4ccc(O)cc4C[C@@H](CCCCCCCCCS(=O)CCCC(F)(F)C(F)(F)F)[C@H]3[C@@H]1CC[C@@H]2O (stereo partly drawn),outcome,[3],inactive
COC(=O)CSc1cc(N=c2sc(=O)n3n2CCCC3)c(F)cc1Cl,outcome,[2],inactive
same,AC50,[3],0.0125 µM (active)
same,AC50,[4],2.48 µM (active)
same,outcome,[10],inactive
same,AC50,[14],1.9 µM (active)
same,outcome,[9],inactive
same,AC50,[5],3.17 µM (active)
same,AC50,[6],4.48 µM (active)
same,outcome,[13],inactive
same,AC50,[18],9.13 µM (active)
CCOC(=O)COc1cc(-n2ncc(C(F)(F)F)c(C)c2=O)c(F)cc1Cl,outcome,[2],inactive
same,AC50,[3],0.458 µM (active)
same,AC50,[4],6.56 µM (active)
same,outcome,[10],inactive
same,AC50,[14],20 µM (active)
same,outcome,[11],inactive
same,outcome,[12],inactive
same,outcome,[9],inactive
same,outcome,[5],inactive
same,outcome,[6],inactive
CCOC(=O)[C@H](C)Oc1ccc(Oc2nc3ccc(Cl)cc3o2)cc1,outcome,[2],inactive
same,outcome,[7],inactive
same,outcome,[15],inactive
same,outcome,[16],inactive
same,outcome,[12],inactive
same,outcome,[5],inactive
same,outcome,[17],inactive
